Among the data in the supplement of paper PMC13380429 are morphology score and SARS-CoV-2 infection rate values, retold here.

Test [1] has as its system Vero E6 infected with SARS-CoV-2. The experiment in a line: morphology score (similarity to uninfected cells); higher = more like uninfected cells. The conditions noted are these: 24 h.
Test [2] has the same test system. The experiment in a line: SARS-CoV-2 infection rate relative to infected DMSO; higher = more infection, active = 60 or less. The conditions noted are these: 24 h.

Take `C=Cc1c(C)c2cc3nc(c(CC(=O)O)c4[n-]c(cc5nc(cc1[n-]2)C(C)=C5CC)c(C)c4C(=O)O)[C@@H](CCC(=O)O)[C@@H]3C.[Cu+2]` [chlorophyllin-copper] (10 µM): the morphology score in test [1] was -0.0712. Also, the SARS-CoV-2 infection rate in test [2] is 108% (inactive).

Consider `CCC(=O)O[C@@H]1CC(=O)O[C@H](C)C/C=C/C=C/[C@H](O)[C@H](C)C[C@H](CC=O)[C@H](O[C@@H]2O[C@H](C)[C@@H](O[C@H]3C[C@@](C)(O)[C@@H](OC(=O)CC)[C@H](C)O3)[C@H](N(C)C)[C@H]2O)[C@H]1OC` [midecamycin] (10 µM), for which, in test [1], the morphology score is 0.2. Moreover, in test [2], the SARS-CoV-2 infection rate is 102% (inactive).

`CN(C)CCC(c1ccc(Br)cc1)c1ccccn1` (stereo not given) [brompheniramine] (10 µM): the morphology score in test [1] was -0.0213. Besides, in test [2], the SARS-CoV-2 infection rate was 106% (inactive).

For `COc1ccc(/C=C/CCCCOc2ccc(C(=O)c3cccc(C(=O)O)c3)cc2CCC(=O)O)cc1` (10 µM), the morphology score in test [1] was found to be 0.0773. Also, the SARS-CoV-2 infection rate in test [2] was 95% (inactive).

Compound `CCC(=O)O[C@H]1[C@H](O[C@@H]2[C@@H](C)[C@H](O[C@H]3C[C@@](C)(OC)[C@@H](O)[C@H](C)O3)[C@@H](C)C(=O)O[C@H](CC)[C@@](C)(O)[C@H](O)[C@@H](C)C(=O)[C@H](C)C[C@@]2(C)O)O[C@H](C)C[C@@H]1N(C)C` [erythromycin-estolate] (10 µM) had a morphology score in test [1] of 0.0736. Also, the SARS-CoV-2 infection rate in test [2] was 114% (inactive).

In turn, `C[C@H](CCC(=O)O)[C@H]1CC[C@H]2[C@@H]3[C@H](O)C[C@@H]4C[C@H](O)CC[C@]4(C)[C@H]3C[C@H](O)[C@]12C` [cholic-acid] (10 µM) registered a morphology score in test [1] of 0.0109. Besides, in test [2], the SARS-CoV-2 infection rate was 110% (inactive).

Regarding `CCCCS(=O)(=O)N[C@@H](Cc1ccc(OCCCCC2CCNCC2)cc1)C(=O)O` [tirofiban] (10 µM), the morphology score in test [1] came out at 0.0487. Besides, the SARS-CoV-2 infection rate in test [2] is 110% (inactive).

`Clc1ccc2c(NCCNc3ccnc4cc(Cl)ccc34)ccnc2c1` (10 µM) had a morphology score in test [1] of 0.0758. In addition, the SARS-CoV-2 infection rate in test [2] is 108% (inactive).

Regarding `Clc1cccc(N2CCNCC2)c1` (10 µM), the morphology score in test [1] came out at 0.0057. In addition, the SARS-CoV-2 infection rate in test [2] is 114% (inactive).

For the compound `COc1ccc(CN(CCN(C)C)c2ccccn2)cc1` [mepyramine] (10 µM), the morphology score in test [1] turned out to be 0.0933. The SARS-CoV-2 infection rate in test [2] is 106% (inactive).

Take `CCCOc1ccc(Br)cc1-c1cc(-c2ccc(Cl)cc2)[nH]c1-c1ccncc1` (10 µM): the morphology score in test [1] was determined as 0.113. Also, the SARS-CoV-2 infection rate in test [2] is 100% (inactive).

Consider `CC(=O)N(CC(O)CO)c1c(I)c(C(=O)NCC(O)CO)c(I)c(C(=O)NCC(O)CO)c1I` (stereo not given) [iohexol] (10 µM), for which the morphology score in test [1] was determined as 0.142. Also, the SARS-CoV-2 infection rate in test [2] is 104% (inactive).

The compound `Cc1nc(C)c(Cl)c(O)c1Cl` [clopidol] (10 µM) displayed a morphology score in test [1] of -0.0297. For the same compound, in test [2], the SARS-CoV-2 infection rate was 108% (inactive).

In the case of `Cc1ccc2c(Cl)cc(Cl)c(O)c2n1` [chlorquinaldol] (10 µM), the morphology score in test [1] came out at 0.0549. For the same compound, in test [2], the SARS-CoV-2 infection rate was 99% (inactive).

In the case of `COc1ccc2[nH]cc(C3=CCNCC3)c2c1` (10 µM), the morphology score in test [1] is 0.191. Further, the SARS-CoV-2 infection rate in test [2] was 104% (inactive).

For the compound `COc1ccc(C(=O)c2c(C)n(CCN3CCOCC3)c3ccccc23)cc1` [pravadoline] (10 µM), the morphology score in test [1] was 0.0547. Further, the SARS-CoV-2 infection rate in test [2] was 106% (inactive).

Take `Cc1ccc(-n2nc(C(C)(C)C)cc2NC(=O)Nc2ccc(OCCN3CCOCC3)c3ccccc23)cc1` [doramapimod] (10 µM): the morphology score in test [1] is 0.482. Further, the SARS-CoV-2 infection rate in test [2] is 86% (inactive).

The compound `O=C(O)c1cc2cccc([N+](=O)[O-])c2[nH]1` (10 µM) yielded a morphology score in test [1] of -0.0876. Besides, the SARS-CoV-2 infection rate in test [2] was 100% (inactive).

For the compound `OCc1c[nH]c2ccccc12` [indole-3-carbinol] (10 µM), the morphology score in test [1] worked out at 0.0621. Besides, the SARS-CoV-2 infection rate in test [2] was 94.5% (inactive).

`CNCCCN1c2ccccc2CCc2ccccc21` [desipramine] (10 µM) came in with a morphology score in test [1] of 0.212. For the same compound, the SARS-CoV-2 infection rate in test [2] is 81% (inactive).

Compound `CC[C@]1(O)C[C@H]2CN(CCc3c([nH]c4ccccc34)[C@@](C(=O)OC)(c3cc4c(cc3OC)N(C=O)[C@H]3[C@@](O)(C(=O)OC)[C@H](OC(C)=O)[C@]5(CC)C=CCN6CC[C@]43[C@@H]65)C2)C1` [Vincristine (sulfate)] (10 µM) yielded a morphology score in test [1] of -0.036. In addition, in test [2], the SARS-CoV-2 infection rate was 101% (inactive).

The compound `N#Cc1cc(NC(=O)C(=O)O)c(Cl)c(NC(=O)C(=O)O)c1` [lodoxamide] (10 µM) returned a morphology score in test [1] of -0.0976. The SARS-CoV-2 infection rate in test [2] was 110% (inactive).

`Cc1c(NC(=O)OC[C@@H]2COCCN2)cn2ncnc(Nc3ccc4c(cnn4Cc4cccc(F)c4)c3)c12` (0.833333 µM) yielded a morphology score in test [1] of -0.105. Moreover, in test [2], the SARS-CoV-2 infection rate was 102% (inactive).

For the compound `COc1ccc(-c2cc(=S)ss2)cc1` [anethole-trithione] (10 µM), the morphology score in test [1] was 0.0605. Moreover, the SARS-CoV-2 infection rate in test [2] was 104% (inactive).

As to `C[C@H](Oc1cc(-c2cnn(C3CCNCC3)c2)cnc1N)c1c(Cl)ccc(F)c1Cl` [crizotinib-(S)] (10 µM), the morphology score in test [1] was 0.602. Also, the SARS-CoV-2 infection rate in test [2] is 23% (active).
